Results: ChEMBL document CHEMBL3433997, “St. Jude Leishmania screening dataset” (2016)
Several values for one entry are separate records, joined by “and”; a condition that tells them apart may be missing. Identical values can stand only once.

What follows are molecules tested against Hexose transporter 1 (Plasmodium falciparum) (UniProt O97467) (assay: ST_JUDE_LEISH: Cytotoxicity at 2uM final concentration against transgenic Leishmania Mexicana promastigotes LmPfHT that are glucose transport deficient and complemented with the Plasmodium falciparum hexose transporter. Activity is measured by DNA content using SYBR green in vitro).
Format: functional
`Cc1cccc(-n2c(Nc3ccc(C)c(Cl)c3)nc3ccc(S(=O)(=O)NC(C)C(C)C)cc32)c1` (stereo not given) gave an inhibition of 1.5%. Molecule `Cc1cccc2nc(-c3cccc(-c4cccc(NC(=O)Cc5c[nH]cn5)c4)c3)[nH]c12` has an inhibition of 2.27%. `CN1CCN(c2cc3c(cc2Br)CCN3C(=O)Nc2ccc(-c3cnc4ccccc4c3)cc2)CC1` was tested, and the inhibition was 100%. For `Cc1cccc2nc(-c3ccc(-c4ccc(NC(=O)CN5CCN(C)CC5)cc4)cc3)[nH]c12`, the inhibition was 1.8%. Work on `O=C(Nc1ccc(C(=O)Oc2ccc3ccccc3c2)cc1)N[C@@H](Cc1ccc(O)cc1)C(=O)NC1CCN(Cc2ccc(O)cc2)C1` (stereo not given in full) yielded an inhibition of -0.55%. `CN1CCN(CCCCCCNc2c3ccccc3nc3ccccc23)CC1` was tested, and the inhibition was 19.4%. Work on `CCCCCC(C)C(C)c1cc(O)c2c(c1)OC(C)(C)C=C2c1cc[n+]([O-])cc1` (stereo not given) yielded an inhibition of 10.4%. Work on `N=C(N)c1ccc(C=Cc2ccc(C(=N)N)cc2O)cc1` yielded an inhibition of -0.04%. Molecule `COc1cc(NC(=O)c2sc(-c3ccc(Cl)cc3)cc2NC(=O)c2cccc(N(C)C)c2)ccc1OCCN1CCCC1` has an inhibition of 0.22%. `COc1cc(NC(=O)N2CCc3cc(OC)c(OCCN4CCCCC4)cc32)cc(C(F)(F)F)c1` gave an inhibition of 12.7%. `Cc1ccccc1C1CCN(C2CCC(NC(=O)/C=C/c3c(F)ccc(F)c3F)CC2)CC1` (stereo not given) showed an inhibition of 2.75%. Molecule `CCN(C)C(=O)n1ncc2c3c(N)nc(N)nc3ccc21` has an inhibition of 4.56%. `Cc1[nH]c(C)c(-c2ccc(CCc3ccc(N)cc3)cc2)c(=O)c1Cl` showed an inhibition of 6.39%. Work on `O=C(/C=C/c1ccc(Cl)c(Cl)c1)NCCCCCN1CCC(NC(=O)c2ccc([N+](=O)[O-])cc2)CC1` yielded an inhibition of 9.99%. With `COc1cc2ccccc2c(OC)c1CCNCCCCNCCc1c(OC)cc2ccccc2c1OC` the inhibition was 12.1%. `Nc1cccc(C=CC(=O)N=c2cc[nH]c3ccccc23)c1` gave an inhibition of 0.74%. With `O=C(/C=C/c1ccc(Cl)c(Cl)c1)NCCCCCCN1CCN(C(=O)Nc2cccc(Cl)c2)CC1` the inhibition was 1.97%. `NC1CCN(CCNCc2cccc(-c3ccc(-c4nc5cc(F)ccc5[nH]4)cc3)c2)C1` (stereo not given) showed an inhibition of 11.1%. Work on `CC1(C)N=C(N)N=C(N)C1c1ccc(Cl)cc1` (stereo not given) yielded an inhibition of 5.72%. `CCN(CC)CCCN(C(=O)Nc1c(Cl)cncc1Cl)c1nc(-c2ccc(F)cc2)cs1` gave an inhibition of 2.42%. Molecule `CC1CCCCN1S(=O)(=O)c1ccc(NC(=O)c2cc(-c3ccccc3O)n[nH]2)cc1` (stereo not given) has an inhibition of 1.81%. Work on `COc1ccc(Cc2c(Cl)nc3nc(N)nc(N)c3c2C)cc1` yielded an inhibition of 7.06%. For `Cc1ccc(O)cc1Nc1ccnc2ccc(C(C)(C)C)cc12`, the inhibition was -2.63%. `O=C(/C=C/c1ccc(Cl)c(Cl)c1)NCCCCCN1CCCC(CNS(=O)(=O)c2ccc(F)cc2)C1` (stereo not given) gave an inhibition of -0.91%. With `Cn1nc(-c2ccccc2F)c2cc(C(=O)NC3CCN(Cc4ccccc4)CC3)sc21` the inhibition was -1.6%. `O=C(/C=C/c1ccc(Cl)c(Cl)c1)NCCCCCN1CCC(c2c[nH]c3ccccc23)C(O)C1` (stereo not given) was tested, and the inhibition was 0.8% and 4.3%. Work on `N=C(N)CCN(Cc1ccccc1)c1ccc(Cl)cc1` yielded an inhibition of -1.28%. With `CCCCCCN1CCN(Cc2cccc(NC(=O)c3ccc(Cl)c(Cl)c3)c2)CC1` the inhibition was 6.59%. `COc1cc(OC)cc(C(=O)Nc2nc(-c3ccc(NC(=O)c4ccccc4)cc3)cs2)c1` showed an inhibition of 9.26%. `O=S(=O)(NCCN1CCCC1)c1cccc(-c2cccc(CNCc3ccccc3)c2)c1` was tested, and the inhibition was 17.2%. `CCN1CCC(N(Cc2ccc(-c3ccc(C(F)(F)F)cc3)o2)C(=O)Cn2c(CCc3cccc(F)c3F)nc(=O)c3ccccc32)CC1` showed an inhibition of 10.6%. Work on `CC(=O)Nc1ccc(CN2CCC(CNC(=O)c3cc(-c4cccc(C(F)(F)F)c4)cs3)C2)cc1` (stereo not given) yielded an inhibition of 0.04%. Molecule `Cc1cc(Cc2ccc(S(=O)(=O)c3cc4c(cc3O)CCN(C)CC4)cc2)ccc1Cl` has an inhibition of 2.07%. `O=S(=O)(NCCN1CCCC1)c1ccc(-c2ccc(CNCc3ccc(F)cc3)cc2)cc1F` gave an inhibition of 5.82%. `CN1CCCC(COc2cc3c(cc2Br)CCN3C(=O)Nc2ccc(-c3ccncc3)c(Cl)c2)C1` (stereo not given) showed an inhibition of 5.78%. For `CC(=O)Nc1cccc(C(=O)Nc2cccc(-c3csc(-c4nc5ccccc5[nH]4)c3)c2)c1`, the inhibition was 2.83%. Molecule `O=C(Nc1ccccc1)N(Cc1ccc(-c2ccc(CNCc3ccc4c(c3)OCO4)cc2)cc1)C1CCN(Cc2ccccc2)CC1` has an inhibition of -0.02%. `CC1(C)N=C(N)N=C(N)N1OCc1cc(Cl)c(CON2C(N)=NC(N)=NC2(C)C)cc1Cl` showed an inhibition of 1%. Work on `Nc1nc(N)c2c(Oc3cccc4ccccc34)cccc2n1` yielded an inhibition of 2.3%. In the case of `O=C(NCCCCN1CCC(c2ccc3c(c2OCCN2CCCC2)CCCC3)CC1)c1ccc(-c2ccc(C(F)(F)F)cc2)cc1`, the inhibition is reported as 5.87%.
